Values joined by “and” are separate entries in the source; they are usually repeats but may differ in a detail not shown here. Equal entries are not always repeated. The panel holds about 83,000 compounds, 20% with a hit somewhere; the sample as a whole holds those more often.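 A percent growth of 40 corresponds to 60% growth inhibition; 0 means no net growth; -100 means all cells died. Active threshold: below 10.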 Active and inactive are the calls of the source.
Test system: MDA-MB-468 breast
Assay: NCI-60 one-dose screen, 48 h (100 = growth as untreated, 0 = no growth, -100 = all killed)
Settings: 10 µM unless noted

| SMILES | growth |
| --- | --- |
| COC1=C(Br)C(=O)C(OC)=C(Br)C1=O | 89.2% (inactive) |
| CCC1OC(OC)C=CC1=O (stereo not given) | 100% (inactive) |
| COc1ccc(/C=N/NC(=O)c2c(N)nn(C)c2Nc2ccccc2)cc1Oc1ccccc1 | 66.6% (inactive) |
| COC(=O)c1cc(-c2cccs2)c(C#N)c(N)c1C#N | 80.8% (inactive) |
| COc1ccc(-c2cn(-c3ccccc3)c(-c3ccccc3)n2)cc1OC | 9.76% (active) |
| CCCn1c2cc(OCc3cn(-c4ccc(Br)cc4)nn3)ccc2c2ccnc(C)c21 | 25.6% (inactive) |
| O=C(NC1CCOCC1)c1ccc2c(c1)CN(c1ncc(Cc3cccc(-n4cccn4)c3)s1)CC2 | 41.4% (inactive) |
| CC(C)(C)n1cc(-c2ccnc(NCCCNS(=O)(=O)c3ccc(Cl)cc3)c2)c(-c2cccc(O)c2)n1 | -44.5% (active) |
| c1cc(-c2nc3ccc4[nH]ncc4c3c3c2CCCC3)[nH]n1 | 43.6% (inactive) |
| CCCCCCCCCCOC(=O)c1nn(C(C)=O)c2cc(C)c(C)cc12 | 111% (inactive) |
| CN(C)CCCN1c2ccccc2Sc2ccc(Cl)cc21 | 9.1% (active) and 105% (inactive) and 77.4% (inactive) |
| COc1ccc(OC)c(NC2=C(SCCc3ccccc3)C(=O)c3ccccc3C2=O)c1 | 65.7% (inactive) |
| COC(=O)[C@]12CC[C@@H](C)[C@H](C)[C@@H]1C1=CC(=O)[C@@H]3[C@@]4(C)C[C@@H](OC(C)=O)[C@H](OC(C)=O)[C@@](C)(COC(C)=O)[C@@H]4C(=O)C[C@@]3(C)[C@]1(C)CC2 | 35.3% (inactive) |
| CN1CCN(Cc2ccc(NC(=O)c3cncc(C#Cc4cnc5ccc(OCCCS(C)(=O)=O)nn45)c3)cc2C(F)(F)F)CC1 | -61.6% (active) |
| Cc1c2ccccc2nc2c1ccc1cccnc12 | 89.8% (inactive) |
| O=C(O)c1cn(C2CC2)c2cc(N3CCN(C(=O)N/N=C/c4ccccc4)CC3)c(F)cc2c1=O | 83.7% (inactive) |
| O=C1Cc2cc(CCn3cncn3)c(Cl)cc2N1 | 35.1% (inactive) |
| C/C(Cc1ccc(Cl)cc1)=C(/c1ccccc1)c1ccc(OCCN)cc1 | 97.2% (inactive) |
| Clc1ccc(/C=N/Nc2nc3ccccc3s2)c(Cl)c1 | 89.3% (inactive) |
| COc1ccc2nc(-c3ccc(OC)c(OC)c3)cc(-c3nnc(SCC(=O)Nc4ccc(/C(C)=N\O)cc4)n3-c3ccccc3)c2c1 | 56.2% (inactive) |

| SMILES | growth |
| --- | --- |
| C/C(=C\c1ccc(OCC(=O)O)c(Cl)c1Cl)[N+](=O)[O-] | 119% (inactive) |
| CCc1ccc(C2=C/C(=C/c3ccc(Cl)cc3)C(=O)N2CCc2ccc(S(N)(=O)=O)cc2)cc1 | 13.5% (inactive) |
| CC(C)OCC1CO1 (stereo not given) | 108% (inactive) |
| O=C(O)CSCSCC(=O)O | 91.2% (inactive) |
| Clc1ccc(-c2nc(-c3cccs3)cn3ccnc23)cc1 | -11.1% (active) |
| O=C1c2ccccc2C23C(=C(c4cncnc4)c4ccccc42)CCCN13 (stereo not given) | 93.3% (inactive) |
| CN1CCN(c2c(F)cc(NC3=C(Cl)C(=O)c4ncccc4C3=O)cc2F)CC1 | -46.6% (active) |
| Cc1ccc(C2=Nn3c(nnc3-c3ccccc3)SC2)cc1 | 25.1% (inactive) |
| CO/N=C/C=C\C(=O)N/C=C/C[C@H]1/C=C/[C@H](O)/C=C\C=C\c2cccc(O)c2C(=O)O1 | 59.1% (inactive) and 46.3% (inactive) |
| Cc1cc(C(=O)Nc2cc(Oc3ccc4nc(NC(=O)C5CC5)cn4n3)ccc2C)n(C)n1 | 21% (inactive) |
| O=C1/C(=C/c2ccc(F)cc2)COc2ccc(O)cc21 | 86.4% (inactive) |
| CC(C)(C)OC(=O)CC(S(=O)(=O)c1ccccc1)S(=O)(=O)c1ccccc1 | -23.7% (active) |
| O=C(NCCNc1nccc(-c2c(-c3cccc(O)c3)nc3sccn23)n1)c1cc(N2CCOCC2)cc(C(F)(F)F)c1 | 94.8% (inactive) |
| CCC12CCC[N+]3([O-])CCC4(C(=Nc5ccccc54)C(O)(C(=O)OC)C1)C23 (stereo not given) | 112% (inactive) |
| COc1cc(-c2nn(-c3cccc(NC(=O)NCCNC(=O)c4cccc(C(F)(F)F)c4)c3)cc2-c2ccncc2)ccc1Cl | 7.11% (active) |
| O=C(O)c1cn(C2CC2)c2cc(N3CCN(Cc4cc(Cl)ccc4O)CC3)c(F)cc2c1=O | 81.9% (inactive) |
| CC[C@H](Nc1ncnc(N)c1C(N)=O)c1nc2cccc(NCc3ccc(C(=O)NO)cc3)c2c(=O)n1-c1ccccc1 | 32.2% (inactive) |
| Cc1nc(Nc2cccc(NC(=O)Nc3ccc(Cl)cc3)c2)c2ccccc2n1 | 75% (inactive) |
| Nc1ccc(O)c(C(=O)O)c1 | 73.1% (inactive) and 9.23% (active) and 98.8% (inactive) |
| COc1cc2c(cc1O)c(=O)n(CCN(C)C)c1c3cc4c(cc3ncc21)OCO4 | -57.9% (active) |

Reference: PubChem BioAssay (NCI)
